Assay results from PubChem BioAssay AID504853 (Southern Research Specialized Biocontainment Screening …, 2011).
Measured potencies and affinities stand elsewhere. Active and inactive are the calls of the source. The rule behind the calls is not given here.

Assay: HepG2 cell cytotoxicity, dose response, cytotoxicity control, set 3 (AID 504853)
Conditions: series mostly up to 50 µM

Structure (SMILES) | outcome
O=C(CSc1nc2ccccc2c(=O)[nH]1)NC1CCCC1 | inactive
CC(C)CCNC(=O)CSc1nc2c(c(=O)[nH]1)CCC2 | inactive
COc1cccc(NC(=O)CSc2nc3ccccc3c(=O)[nH]2)c1 | inactive
CN(C)C(=O)CSc1nc2ccccc2c(=O)[nH]1 | inactive
COC(=O)C(Nc1nc(SCC(=O)NC2CCCCC2)nc2ccccc12)c1ccccc1 (stereo not given) | inactive
